# Screens from PubChem.
# Pf growth 96h – Primary qHTS for delayed death inhibitors of the malarial parasite plastid, 96 hour incubation; actives 6.9% (n = 320,000); P. falciparum luciferase reporter growth, 96 h; Potency, µM (top dose mostly 28.7 µM), for inactives: at the top dose activity change, negative = inhibition, most hits filed as inhibitors; further: on the % scale 0 is the no-effect control and ±100 the full control effect
#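 Luminescence readout: decreased luciferase signal marks inhibited growth of reporter-expressing P. falciparum in infected red cells (2% hematocrit, 0.05% parasitemia final), exposed to compound two generations (96 h, 37 C, 5% CO2).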
# Sm TGR block – qHTS Assay for the Inhibitors of Schistosoma Mansoni Peroxiredoxins; Schistosoma mansoni thioredoxin glutathione reductase (TGR), Q962Y6; purified TGR, DTNB reduction, TNB absorbance 405 nm; Potency, µM (series often up to 114 µM), inactives show at the top dose activity change, negative = inhibition, most hits filed as inhibitors; actives 3% (n = 360,000); further: on the % scale 0 is the no-effect control and ±100 the full control effect; nearly all actives have a fitted effect of over 60% in size
#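 First, TGR (20 nM dispensed) and NADPH were mixed with compound. Second, a 15 min room-temperature incubation followed. Third, further NADPH and then DTNB were added to start the reaction. Finally, TNB absorbance was monitored kinetically.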
# Pf growth 48h – Primary qHTS for delayed death inhibitors of the malarial parasite plastid, 48 hour incubation | P. falciparum luciferase growth in erythrocytes, 48 h | Potency, µM (highest dose often 28.7 µM), inactives show at the top dose activity change, negative = inhibition, actives largely listed as inhibitors | actives 5.9% (n = 310,000); further: on the % scale 0 is the no-effect control and ±100 the full control effect
#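 Luminescence readout; reporter = integrated firefly luciferase in P. falciparum. RBC culture at 2% hematocrit, 0.1% parasitemia final, 37 C/5% CO2; decreased signal taken as growth inhibition.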
# SARS PLpro yeast – qHTS of Yeast-based Assay for SARS-CoV PLP; S. cerevisiae expressing SARS-CoV PLpro, growth rescue; Potency, µM (titrated, usually from 32.9 µM), inactives show top-dose activity, positive = growth rescue, most hits filed as activators; actives 0.19% (n = 330,000); calls by dose curve; further: 0% is about no effect; nearly all actives have a fitted effect of over 55% in size
# * hit, by the source's call; i = inactive; u = inconclusive; x = not tested or not shown; ! = a repeat was not active; [ ] = dose if it differs, or a comment. In the library only some 12% were active in any assay of this set; here they are far more common. Unless noted, the call rests on the fitted dose curve; in most records, active means well fitted curve in the direction sought with a large enough effect; inconclusive means small, poorly fitted or top-dose-only effect, or another doubt; inactive means no such curve, though single readings can be large; an effect the other way counts as inactive or inconclusive. Potency means the concentration at half of the fitted maximal effect.
SMILES,Pf growth 96h,Sm TGR block,Pf growth 48h,SARS PLpro yeast
CCC(CO)NCc1cc(OC)c(OCC(=O)NCCc2ccccc2)cc1Br (stereo unspecified),4.15µM*,-6.9%,u,8.9%
Cc1nnc(Sc2nc3ccccc3o2)c2ccccc12,x,31.6µM*,-25.5%,-11.3%
Cc1ccc(S(=O)(=O)N2CCCOC2CNC(=O)C(=O)NCCc2c[nH]c3ccccc23)cc1 (stereo unspecified),13.1µM*,4.1%,u,-5.0%
O=S(=O)(c1cccs1)N1CCN(c2ccnc3cc(Cl)ccc23)CC1,6.57µM*,3.6%,9.28µM*,-1.2%
Cc1cc(Br)ccc1NC(=O)c1c(C)oc2ncnc(N3CCCCC3)c12,x,10.9%,x,x
CC(NC(=O)c1cc2ccccc2o1)c1ccccc1 (stereo unspecified),i,-6.5%,-1.2%,0.1%
O=C(NNc1ccccc1[N+](=O)[O-])Nc1ccc(Cl)c(Cl)c1,u,-7.1%,-5.2%,-18.7%
O=C(Nc1ccc(Cl)cc1C(=O)NCc1cccnc1)c1ccco1,-2.4%,8.1%,-6.6%,2.8%
CCn1c(COc2ccccc2)nnc1SCC(=O)C(C)(C)C,9.28µM*,8.2%,11.7µM*,6.5%
Cc1cccc2cc(CN(Cc3nnnn3C3CCCCC3)C3CCCC3)c3nnnn3c12,x,1.4%,11.7µM*,-56.5%
Cc1cccn2c(=O)c3cc(C(=O)NCc4ccccc4Cl)sc3nc12,x,-0.9%,x,x
CC(C)CCNC(=O)CCC(=O)NNc1nc2ccccc2c2nc(-c3ccccc3)nn12,10.4µM*,10.3%,15.1%,19.7%
C=CCN1C(=O)C(CC(C)C)NC1=S (stereo unspecified),0.536µM*!,x,-17.7%,x
FC(F)(F)c1ccccc1-n1ccnc1,-12.8%,-6.7%,u,x
Cc1ccc(/C=N/n2c(C)cc(C)c(C#N)c2=O)cc1,14.7µM*,-6.0%,14.7µM*,9.4%
COc1ccc(NC(=O)c2ccc(-c3nc(CSc4ccccc4)c(C)o3)cc2)c(OC)c1,x,-24.9%,x,x
COC(=O)CSc1nc2cc(OC)ccc2n1C,4.8%,25.4%,-11.7%,-0.4%
O=C(NCC(c1ccco1)N1CCOCC1)c1c(F)cccc1F (stereo unspecified),13.9%,8.0%,4.7%,-0.9%
CCc1ccc(C(=O)NNC(=O)CCN2CCN(Cc3ccccc3)CC2)cc1,38.4%,5.9%,2.33µM*,0.7%
CC(C)OC(=O)/C(=C/c1ccc2c(c1)c1ccccc1n2C)NC(=O)c1ccccc1,u,-13.0%,u,5.8%
C/C=C/c1ccc(OCC(=O)Nc2cc(S(=O)(=O)N3CCOCC3)ccc2N2CCCC2)c(OC)c1,u,-11.0%,13.1µM*,-0.8%
COc1ccc(OC)c(CNC(=O)C2CCN(S(=O)(=O)N3CCCC3)CC2)c1,u,79.4µM*,33.7%,-9.4%
COc1ccc(N(CC(=O)N2CC=C(c3ccccc3)CC2)S(=O)(=O)c2c(C)noc2C)cc1,3.7µM*,-11.9%,x,-1.5%
CCOC(=O)C1(CCOc2ccccc2)CCN(Cc2cccc(-n3cccn3)c2)CC1,10.4µM*,0.0%,u,-0.3%
Cc1ccc(C(=O)C(C)OC(=O)c2nc(Cl)ccc2Cl)cc1 (stereo unspecified),-7.1%,3.0%,7.9%,1.9%
CN(C)c1ccc(Nc2ncnc3c2c(-c2ccccc2)cn3-c2cccc(Cl)c2)cc1,x,-4.0%,x,x
O=C1CC(C(=O)Nc2cc(Cl)ccc2Cl)n2ncnc2N1 (stereo unspecified),-7.0%,22.4µM*,42.3%,-1.2%
COc1ccc(CNC(=O)COC(=O)CCC2CCCCC2)cc1,2.3%,8.7%,1.8%,1.7%
Cc1ccc(-c2csc(N3CCN(CCCn4c(-c5ccncc5)nc5ccccc54)CC3)n2)cc1,2.62µM*,10.8%,u,-6.9%
CCSc1ncc(Cl)c(C(=O)Nc2ccccc2OC)n1,-5.3%,32.3%,u,5.0%
